Inconclusive results are not listed. The source made the active and inactive calls. Unless noted, calls follow the shape of the full dose curve.
Columns and labels:
[1] = target: Peroxisome proliferator-activated receptor delta (Homo sapiens) (UniProt Q03181); assay: qHTS assay to identify small molecule agonists of the peroxisome proliferator-activated receptor delta (PPARd) signaling pathway (AID 743212)
Outline: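 HEK293H UAS-bla reporter cells, human PPARd system; compounds delivered in DMSO after 5 h plating, then at 37 C. Beta-lactamase FRET read, 2 h RT substrate step.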

[2] = qHTS assay to identify small molecule antagonists of the peroxisome proliferator-activated receptor delta (PPARd) signaling pathway - cell viability counter screen (AID 743213; active = well fitted curve in the direction sought with a large enough effect in the repeat runs; an effect the other way counts as inactive or inconclusive; also: nearly all actives have a fitted effect of over 50% in size)
Outline: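 Agonist-stimulated (L165041, 300 nM final) HEK293H PPARd UAS-bla cells are exposed to compounds for 17 h at 37 C, and ATP-based luminescence (CellTiter-Glo) from the same wells reports cytotoxicity.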

[3] = target: Bile acid receptor (Homo sapiens) (UniProt Q96RI1); assay: qHTS assay to identify small molecule antagonists of the farnesoid-X-receptor (FXR) signaling pathway (AID 743217; active = well fitted inhibition curve with a large enough effect in the signal ratio in the repeat runs, not every such curve was filed as active; the % refers to the signal ratio; also: potency is read from the fitted curve at half-maximal effect)
Sequence of Bile acid receptor (Homo sapiens) (Q96RI1 whole entry, looked up): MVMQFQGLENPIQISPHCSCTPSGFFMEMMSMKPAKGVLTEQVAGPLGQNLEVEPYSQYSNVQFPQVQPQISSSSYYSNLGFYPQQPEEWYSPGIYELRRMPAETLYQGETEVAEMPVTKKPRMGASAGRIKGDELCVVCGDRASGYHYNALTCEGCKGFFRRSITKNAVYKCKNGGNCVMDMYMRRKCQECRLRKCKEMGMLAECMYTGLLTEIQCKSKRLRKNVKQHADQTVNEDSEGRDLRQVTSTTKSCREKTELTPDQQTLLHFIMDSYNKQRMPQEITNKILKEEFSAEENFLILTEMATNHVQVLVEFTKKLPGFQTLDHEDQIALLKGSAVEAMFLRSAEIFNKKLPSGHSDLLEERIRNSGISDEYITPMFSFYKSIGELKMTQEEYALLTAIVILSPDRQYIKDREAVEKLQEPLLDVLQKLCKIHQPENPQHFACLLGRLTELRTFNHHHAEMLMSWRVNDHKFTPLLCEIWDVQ
Outline: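 Antagonist mode against 50 uM (final) chenodeoxycholic acid stimulation in FXR-bla HEK 293T cells, 16 h at 37 °C. Inhibition detected as reduced beta-lactamase activity via LiveBLAzer B/G FRET fluorescence after 2 h at room temperature.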

[4] = qHTS assay to identify small molecule agonists of the farnesoid-X-receptor (FXR) signaling pathway - cell viability counter screen (AID 743218; active = well fitted curve in the direction sought with a large enough effect in the repeat runs; an effect the other way counts as inactive or inconclusive; also: nearly all actives have a fitted effect of over 45% in size)
Outline: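 Cytotoxicity counter-screen run in parallel, same wells: FXR-UAS-bla HEK 293T cells dosed 16 h at 37 C, viability read by CellTiter-Glo luminescence after 30 min at room temperature.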

[5] = qHTS assay to identify small molecule antagonists of the farnesoid-X-receptor (FXR) signaling pathway - cell viability counter screen (AID 743221; active = well fitted cell-killing curve with a large enough effect in the repeat runs, not every such curve was filed as active; also: nearly all actives have a fitted effect of over 50% in size)
Outline: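 CellTiter-Glo, 30 min RT, luminescence; same wells as the LiveBLAzer FRET read. Cells: FXR-UAS-bla HEK 293T. Treatment: compound with chenodeoxycholic acid 50 uM final, 16 h at 37 C.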

[6] = qHTS assay to identify small molecule agonists of the vitamin D receptor (VDR) signaling pathway - cell viability counter screen (AID 743224; active = well fitted curve in the direction sought with a large enough effect in the repeat runs; an effect the other way counts as inactive or inconclusive; also: nearly all actives have a fitted effect of over 50% in size; also: potency is read from the fitted curve at half-maximal effect)
Outline: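 Viability is measured in the same wells as the VDR-bla reporter assay: after 16 h compound treatment and 2 h substrate loading, CellTiter-Glo is added and luminescence read 30 min later.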

[7] = qHTS assay to identify small molecule antagonists of the vitamin D receptor (VDR) signaling pathway - cell viability counter screen (AID 743225; active = well fitted curve in the direction sought with a large enough effect in the repeat runs; an effect the other way counts as inactive or inconclusive; also: nearly all actives have a fitted effect of over 50% in size)
Outline: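 Cytotoxicity toward the VDR-bla HEK 293T line was scored by ATP-based CellTiter-Glo luminescence, read in the wells already used for the beta-lactamase readout after 16 h compound treatment under 3 nM 1-alpha,25-dihydroxyvitamin D3 stimulation.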

[8] = qHTS assay to identify small molecule agonists of the NFkB signaling pathway (AID 1159509; active = well fitted curve in the direction sought with a large enough effect in the signal ratio in the repeat runs, not every such curve was filed as active; the % refers to the signal ratio; also: series mostly up to about 61 µM)
Outline: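 NFkB-bla ME-180 cells with a beta-lactamase reporter under an NF-kB response element were plated overnight, treated with compounds in DMSO for 5 hr at 37 C, then loaded with FRET substrate for 1.5 hr at room temperature.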

[9] = qHTS assay to identify small molecule agonists of the NFkB signaling pathway - cell viability counter screen (AID 1159515); also: series mostly up to about 61 µM; nearly all actives have a fitted effect of over 55% in size
Outline: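 Multiplexed viability readout: after the 5 hr compound exposure and 1.5 hr FRET substrate step, CellTiter-Glo reagent went into the same NFkB-bla ME-180 wells; ATP luminescence was measured after 30 min at room temperature.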

[10] = qHTS assay to identify small molecule agonists of the endoplasmic reticulum stress response signaling pathway (AID 1159516; active = well fitted activation curve with a large enough effect in the signal ratio in the repeat runs, not every such curve was filed as active; the % refers to the signal ratio)
Outline: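 Tox21 10K library screened in quantitative HTS format on ESRE-bla HeLa cells, a beta-lactamase reporter under ER stress response element control; 5 hr treatment, FRET read.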

[11] = qHTS assay to identify small molecule agonists of the endoplasmic reticulum stress response signaling pathway - cell viability counter screen (AID 1159517); also: nearly all actives have a fitted effect of over 50% in size; also: potency is read from the fitted curve at half-maximal effect
Outline: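 Cells, HeLa ESRE-bla; density, 1,500/well; dosing, 5 hr at 37 C, 5% CO2; readout, CellTiter-Glo luminescence after 30 min RT.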

[12] = qHTS assay to identify small molecule antagonists of the retinoid-related orphan receptor gamma (ROR-gamma) signaling pathway - cell viability counter screen (AID 1159520; active = well fitted curve in the direction sought with a large enough effect in the repeat runs; an effect the other way counts as inactive or inconclusive; also: nearly all actives have a fitted effect of over 50% in size; also: potency is read from the fitted curve at half-maximal effect)
Outline: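 Cytotoxicity was read from cellular ATP (CellTiter-Glo luminescence) after 16 hr at 37 C with 1 uM doxycycline induction. The inducer was added 2 hr after compound transfer to Tet-on ROR gamma CHO cells.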

[13] = target: Nuclear receptor ROR-gamma (Homo sapiens) (UniProt P51449); assay: qHTS assay to identify small molecule antagonists of the retinoid-related orphan receptor gamma (ROR-gamma) signaling pathway (AID 1159521; active = well fitted curve in the direction sought with a large enough effect in the repeat runs; an effect the other way counts as inactive or inconclusive; also: nearly all actives have a fitted effect of over 50% in size; also: potency is read from the fitted curve at half-maximal effect)
Outline: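 Readout: ONE-Glo luciferase luminescence, 30 min at room temperature. System: Tet-on RORγ CHO, RORE-LUC. Sequence: compound 2 h, doxycycline 1 uM final, 16 h at 37 C.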

[14] = qHTS assay to identify small molecule agonists of the AP-1 signaling pathway - cell viability counter screen (AID 1159525); also: nearly all actives have a fitted effect of over 55% in size; also: potency is read from the fitted curve at half-maximal effect
Outline: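 Luminescent ATP readout (Cell Titer Glo, 30 min RT), normalised to DMSO and tetra n-octyl ammonium bromide controls. Cells were ME-180 AP-1-bla in 0.5% dialyzed FBS Opti-MEM, with a 5 h, 37 °C compound exposure.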

[15] = qHTS assay to identify small molecule agonists of the AP-1 signaling pathway (AID 1159526)
[16] = qHTS assay to identify small molecule agonists of the peroxisome proliferator-activated receptor delta (PPARd) signaling pathway - cell viability counter screen (AID 743211; active = well fitted curve in the direction sought with a large enough effect in the repeat runs; an effect the other way counts as inactive or inconclusive; also: nearly all actives have a fitted effect of over 55% in size)
Outline: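 Multiplexed format: after the 2 h room-temperature LiveBLAzer B/G FRET step, CellTiter-Glo was added to the same wells. Luminescence after 30 min gave cell viability; compound exposure was 17 h at 37C.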

[17] = target: Bile acid receptor (Homo sapiens) (UniProt Q96RI1); assay: qHTS assay to identify small molecule agonists of the farnesoid-X-receptor (FXR) signaling pathway (AID 743220; active = well fitted activation curve with a large enough effect in the signal ratio in the repeat runs, not every such curve was filed as active; the % refers to the signal ratio)
Outline: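 Beta-lactamase reporter under UAS control in GeneBLAzer FXR HEK 293T cells (5000/well) measured with LiveBLAzer FRET substrate after 2 h at room temperature. Compound exposure lasted 16 h at 37C.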

[18] = target: Peroxisome proliferator-activated receptor delta (Homo sapiens) (UniProt Q03181); assay: qHTS assay to identify small molecule antagonists of the peroxisome proliferator-activated receptor delta (PPARd) signaling pathway (AID 743215; active = well fitted inhibition curve with a large enough effect in the signal ratio in the repeat runs, not every such curve was filed as active; the % refers to the signal ratio; also: series mostly up to about 62 µM)
Outline: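 Inhibition of L165041-driven (300 nM final) PPARd signaling is scored in HEK293H UAS-bla cells. Exposure lasts 17 h at 37 C; beta-lactamase activity is then read by FRET substrate fluorescence after 2 h at room temperature.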

[19] = target: Vitamin D3 receptor (Homo sapiens) (UniProt P11473); assay: qHTS assay to identify small molecule antagonists of the vitamin D receptor (VDR) signaling pathway (AID 743223; active = well fitted inhibition curve with a large enough effect in the signal ratio in the repeat runs, not every such curve was filed as active; the % refers to the signal ratio)
Sequence of Vitamin D3 receptor (Homo sapiens) (P11473 whole entry, looked up): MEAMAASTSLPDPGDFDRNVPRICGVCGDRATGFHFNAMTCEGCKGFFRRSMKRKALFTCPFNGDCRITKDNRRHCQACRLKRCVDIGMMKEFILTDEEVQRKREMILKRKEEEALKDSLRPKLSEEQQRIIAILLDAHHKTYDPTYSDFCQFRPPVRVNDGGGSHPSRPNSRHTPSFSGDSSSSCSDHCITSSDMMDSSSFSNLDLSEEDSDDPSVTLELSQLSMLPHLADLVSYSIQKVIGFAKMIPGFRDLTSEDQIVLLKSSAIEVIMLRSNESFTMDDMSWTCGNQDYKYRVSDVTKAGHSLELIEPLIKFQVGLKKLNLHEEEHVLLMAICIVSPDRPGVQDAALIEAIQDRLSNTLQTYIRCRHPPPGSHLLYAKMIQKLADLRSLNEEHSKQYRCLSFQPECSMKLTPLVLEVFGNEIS
Outline: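 After VDR-bla cells are plated and left 4 h at 37C, DMSO-dissolved compounds and 3 nM (final) calcitriol agonist are added. Incubation continues 16 h at 37C; FRET beta-lactamase substrate then develops 2 h at room temperature.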

[20] = target: Vitamin D3 receptor (Homo sapiens) (UniProt P11473); assay: qHTS assay to identify small molecule agonists of the vitamin D receptor (VDR) signaling pathway (AID 743222)
Outline: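 Quantitative HTS agonist-mode screen: compounds in DMSO were pin-transferred onto VDR-bla cells and incubated 16 h at 37C, 5% CO2. Reporter activity was detected with LiveBLAzer B/G FRET substrate after 2 h at room temperature.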

Measured: Potency

Sequence of Peroxisome proliferator-activated receptor delta (Homo sapiens) (Q03181 whole entry, looked up): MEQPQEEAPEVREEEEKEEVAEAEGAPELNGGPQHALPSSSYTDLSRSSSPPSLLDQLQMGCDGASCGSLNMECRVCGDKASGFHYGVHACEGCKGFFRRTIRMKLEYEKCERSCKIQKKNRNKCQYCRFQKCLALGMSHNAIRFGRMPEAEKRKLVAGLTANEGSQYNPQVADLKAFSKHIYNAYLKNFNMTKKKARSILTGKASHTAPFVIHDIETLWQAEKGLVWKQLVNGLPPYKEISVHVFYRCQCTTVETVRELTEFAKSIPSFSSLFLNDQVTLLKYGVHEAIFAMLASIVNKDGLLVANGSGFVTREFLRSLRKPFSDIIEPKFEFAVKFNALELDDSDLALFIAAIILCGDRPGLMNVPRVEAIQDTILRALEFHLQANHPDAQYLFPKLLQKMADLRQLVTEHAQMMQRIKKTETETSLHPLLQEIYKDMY

Cc1nnc2n1-c1sc(CCC(=O)N3CCOCC3)cc1C(c1ccccc1Cl)=NC2
not listed: [16] | [17] | [18] | [19] | [20]
inactive: all other assays above

O=[N+]([O-])c1ccc(CBr)cc1
active: [11] 27.2 µM
not listed: [2] | [3] | [17] | [18] | [19] | [20]
inactive: all other assays above

O=C(Nc1ccccc1)N(Cc1ccc(Cl)cc1)C1CCCC1
active: [3] 54.9 µM | [13] 61.1 µM
not listed: [2] | [4] | [6] | [18] | [19] | [20]
inactive: all other assays above

CCOC(=O)C1(c2ccccc2)CCN(CCc2ccc(N)cc2)CC1
not listed: [2] | [3] | [4] | [6] | [17] | [20]
inactive: all other assays above

O=[N+]([O-])c1cc(Cl)c(Cl)c(Cl)c1
not listed: [4] | [16]
inactive: all other assays above

CC1(C)COP(Oc2ccccc2)OC1
not listed: [2] | [4]
inactive: all other assays above

CCC(C)n1c(=O)[nH]c(C)c(Br)c1=O (centres undefined)
not listed: [1] | [2] | [18]
inactive: all other assays above

O=S(=O)(O)C(F)(F)C(F)(F)C(F)(F)C(F)(F)C(F)(F)C(F)(F)F
not listed: [1] | [4] | [16] | [19] | [20]
inactive: all other assays above

CCCCc1ccc(O)cc1
not listed: [4] | [15] | [19] | [20]
inactive: all other assays above

CC1=NNC(=O)N(/N=C/c2cccnc2)C1
not listed: [2] | [3] | [4] | [16] | [17]
inactive: all other assays above

CCOP(=S)(Oc1cnc(C(C)(C)C)nc1)OC(C)C (centres undefined)
not listed: [2] | [3] | [6] | [15] | [16] | [17]
inactive: all other assays above

C=CCC1=C(C)[C@@H](OC(=O)[C@@H]2[C@@H](C=C(C)C)C2(C)C)CC1=O
active: [6] 38.9 µM | [12] 54.5 µM | [13] 27.3 µM | [14] 49 µM
inactive: [2] | [5] | [20] | [8] | [9] | [10] | [11]

ClCCCN1CCN(c2cccc(Cl)c2)CC1
not listed: [3] | [4] | [7] | [15] | [17] | [19] | [20]
inactive: all other assays above
